Screens (PubChem)
GPR151 activ = activates the human receptor GPR151 | Q8TDV0 | PathHunter beta-arrestin GPR151 cells, luminescence | activation, % at 11.2 µM | 650,000 tested, 1% active | AID 1508602; in the data active means activation above about 4.9%
MITF primary = blocks human microphthalmia-associated transcription factor. 650,000 tested, 0.91% active. inhibition, % at 2.6 µM. O75030. AlphaScreen MITF homodimerization, bead proximity signal; in the data active means inhibition above about 50%
TEAD-YAP inh = TEAD-YAP interaction inhibition | HEK-TIYL cells, TEAD-Gal4/YAP UAS-luciferase luminescence | inhibition, % at 9.12 µM | 640,000 tested, 1.4% active; in the data active means inhibition above about 32%
FBW7 act = human FBW7 E3 ligase activation, primary screen. AlphaScreen FBW7–phospho-cyclin E peptide binding, activator screen. normalized activity (activation), % at 26.1 µM. 650,000 tested, 0.13% active. AID 1259310; in the data active means normalized activity above about 1.9%;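 further: purified mutant Fbw7 with reduced substrate affinity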
Target sequence (Q969H0 whole entry, looked up): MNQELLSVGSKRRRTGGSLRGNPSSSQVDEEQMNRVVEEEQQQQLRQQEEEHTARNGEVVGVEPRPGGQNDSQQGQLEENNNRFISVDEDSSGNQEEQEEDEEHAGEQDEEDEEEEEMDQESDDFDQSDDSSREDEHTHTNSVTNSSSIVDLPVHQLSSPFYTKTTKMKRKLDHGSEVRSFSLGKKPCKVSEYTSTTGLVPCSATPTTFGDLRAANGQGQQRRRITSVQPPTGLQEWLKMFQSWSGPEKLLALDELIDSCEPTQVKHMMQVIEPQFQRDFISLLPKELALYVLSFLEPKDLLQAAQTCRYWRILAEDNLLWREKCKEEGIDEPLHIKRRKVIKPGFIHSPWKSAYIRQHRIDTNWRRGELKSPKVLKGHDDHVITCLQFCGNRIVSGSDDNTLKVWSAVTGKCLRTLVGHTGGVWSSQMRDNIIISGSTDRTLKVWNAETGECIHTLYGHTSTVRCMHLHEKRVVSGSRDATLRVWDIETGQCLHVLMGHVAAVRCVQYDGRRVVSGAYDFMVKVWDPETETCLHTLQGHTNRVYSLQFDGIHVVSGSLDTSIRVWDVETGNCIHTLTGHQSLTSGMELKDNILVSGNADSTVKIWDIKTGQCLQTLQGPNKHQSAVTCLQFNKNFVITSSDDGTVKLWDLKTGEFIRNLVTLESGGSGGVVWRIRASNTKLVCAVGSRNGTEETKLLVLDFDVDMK
Each line names hits and unclear results; the compound was inactive in the other large screens. Hits are enriched below; roughly 3.5% of the tested compounds scored in any of these assays.

O=C(Nc1cccc(O)c1)c1ccc(Oc2ccccc2)cc1	TEAD-YAP inh 93
C/C(=N\NC(=O)c1cc(-c2c(C)nn(-c3ccccc3)c2C)n[nH]1)c1ccccc1O	TEAD-YAP inh 44
COc1ccc(C(=O)Nc2nc3c(Cl)cccc3s2)c(OC)c1	TEAD-YAP inh 78.0
Cc1ccc(S(=O)(=O)NCCC(=O)O)c(C)c1N(C)S(=O)(=O)c1ccccc1	none
CCOC(=O)N1CC=C2C(C#N)=C(N)C(C#N)(C#N)C(C)C2C1 (stereo not given)	TEAD-YAP inh 68
c1ccc2c(c1)Cc1cc3ccccc3nc1-2	TEAD-YAP inh 47
CCOC(=O)C(=Cc1cc(OC)c(OC)cc1Br)C(=O)OCC	TEAD-YAP inh 42
Cc1ccc(COc2ccc(CO)cc2Cl)cc1	TEAD-YAP inh 33
COc1ccc(/C(C)=N/Nc2ccc(C(=O)O)cc2)c(OC)c1	TEAD-YAP inh 48
COc1ccc(NC(=O)NC2(C(=O)NCc3ccncc3)CCCCC2)cc1	none
COc1ccc(/C=N/NC(=O)c2ccccc2O)cc1O	none
CCC(C)c1ccccc1OCCN1CCNCC1 (stereo not given)	none
COc1ccccc1C(=O)N/N=C/c1c(O)ccc2ccccc12	TEAD-YAP inh 37
CC(C)NC(=O)c1cc(-c2ccc(O)cc2)on1	TEAD-YAP inh 43
C=CCC(O)(CC=C)CNC(=O)CCc1nnc(Cc2cccc(C)c2)o1	none
COc1ccc(C=Nc2ccccc2C(N)=O)c2ccccc12	TEAD-YAP inh 60.0
O=C(NCCc1ccccc1)c1nnc(-c2cccnc2)o1	none
C=CCOc1ccccc1/C=C1/SC(=S)N(CCC(=O)O)C1=O	none
COc1cccc(CC(=O)NCC2CCC3(CCN(Cc4ccccn4)CC3)O2)c1 (stereo not given)	none
CC1CN(c2ncn(-c3ccc(Nc4ncc5ccc(-c6cnn(C)c6)c(Cl)c5n4)cc3)n2)CC(C)O1 (stereo not given)	TEAD-YAP inh 57
CC(C)C(=O)Nc1ccc(NC(=O)C(C)C)nc1	none
CCOC(=O)C1=C(C)NC2=C(C(=O)CCC2)C1c1coc2ccc(Cl)cc2c1=O (stereo not given)	FBW7 act 2.3
O=[N+]([O-])c1cc(-c2cnc3ccccc3n2)ccc1N1CCCCCC1	TEAD-YAP inh 71
Nc1nc(Nc2ccc3c(c2)OCO3)cc(Nc2nccc3ccccc23)n1	TEAD-YAP inh 36
CSc1nc(C(=O)NCC2Cc3cc(-c4ccccn4)cc(F)c3O2)cs1 (stereo not given)	none
CCOc1ccc2ccc(OCC)c(/C=C3/NC(=S)NC3=O)c2c1	TEAD-YAP inh 57
COc1cccc(C(=O)Nc2ccc3scnc3c2)c1	TEAD-YAP inh 63.4
CN1C(=O)c2ccc(NC(=O)C34CC5CC(CC(C5)C3)C4)cc2C1=O	none
COc1ccc([N+](=O)[O-])cc1NC(=O)c1ccc(C(C)(C)C)cc1	none
COC(=O)C1=CN(CCc2ccc(OC)c(OC)c2)C=C(C(=O)OC)C1c1cccs1	none
C(=N\Nc1ccccn1)/c1sc(N2CCCCC2)nc1-c1cccs1	TEAD-YAP inh 67
CC(C)(C)c1cc(C(C)(C)C)c(O)c(S(N)(=O)=O)c1	none
O=c1c(-c2ccccc2)c(N2CCN(c3ccccc3F)CC2)c1=O	none
CCC(C)NC(=O)c1cnn(-c2ccccc2)c1-n1cccc1 (stereo not given)	none
CCOC(=O)c1ccccc1NC(=O)CN1C(=O)C(C)N(c2ccc(C)cc2)C1=O (stereo not given)	TEAD-YAP inh 46
O=C(Nc1nnc(C23CC4CC(CC(C4)C2)C3)s1)c1cccs1	TEAD-YAP inh 33
O=C(O)/C=C/c1ccc(S(=O)(=O)N2CCCC2)cc1	none
COc1ccc(NC(=O)CCCn2nc([N+](=O)[O-])c(Br)c2C)cc1	none
CC(C)(C)n1cc(-c2cnc3ccccc3n2)cn1	TEAD-YAP inh 78
CCN(CC)C(=O)C1CCCN(c2nccc(NCc3cccc(C(F)(F)F)c3)n2)C1 (stereo not given)	none
Cc1cc(C)c(C2C(C#N)=C(N)Oc3n[nH]c(-c4ccc(Cl)c(Cl)c4)c32)c(C)c1 (stereo not given)	none
O=C(NCCc1ccc(O)cc1)c1cccc(Nc2ccc(N3CCOCC3)cc2)n1	TEAD-YAP inh 57
COc1ccccc1NC(=O)Nc1c(SC)nsc1SC	TEAD-YAP inh 37
C=CCOC(=O)Nc1ccc(C(O)(C(=O)OCC)C(F)(F)F)cc1C (stereo not given)	none
CCCN1C(=O)/C(=c2\sc3n(c2=O)C(c2ccc(OC(C)=O)cc2)C(C(=O)OCC)=C(C)N=3)c2ccccc21 (stereo not given)	none
CCOC(=O)N1CCc2c(sc(NC(=O)c3ccc(N(C)C)cc3)c2C#N)C1	TEAD-YAP inh 49
O=C(N/N=C\c1cc(Cl)ccc1O)c1cccs1	TEAD-YAP inh 43
Cc1ccc(Cn2c(CN(C)Cc3ccccc3)nc3c2c(=O)n(C)c(=O)n3C)cc1	none
CC(C)[C@H]1NC(=O)[C@H]2CN(C(=O)c3ccccc3)CCN2C1=O	none
Cn1c(SCCC(=O)O)nnc1-c1cccc([N+](=O)[O-])c1	none
COc1ccc(-c2nc3ccccc3o2)cc1N	none
O=C1CCCC2=C1C(c1cccs1)c1c(n[nH]c1-c1ccc([N+](=O)[O-])cc1)N2 (stereo not given)	TEAD-YAP inh 41.6
Fc1ccccc1-c1cnn2c(NCc3ccccn3)ccnc12	FBW7 act 2.2
N#Cc1cc(Nc2ccccc2Cl)c([N+](=O)[O-])cc1C#N	TEAD-YAP inh 74.2
Cc1ccc2c(c1)-c1c(ssc1=S)C(C)(C)N2C(=O)c1ccncc1	TEAD-YAP inh 55.1
OCC1CCCN1c1nc(NC2CCN(Cc3ccccc3)CC2)c2ncn(C3CCCCC3)c2n1 (stereo not given)	none
c1ccc2c(Nc3nc(Nc4ccc(N5CCOCC5)cc4)c4ncn(-c5ccsc5)c4n3)nccc2c1	TEAD-YAP inh 73
COc1ccc(C(=O)NC(=S)Nc2cccc(S(=O)(=O)N3CCOCC3)c2)cc1	TEAD-YAP inh 44
CCOc1ccc(Nc2nc(-c3ccc(Cl)cc3)c(C)s2)cc1	none
O=C(Nc1cccc(F)c1)Nc1ccnn1C1CCN(C(=O)CC2CCCC2)CC1	none
Ic1cccc(-c2nc(-c3ccccn3)no2)c1	none
[O-][n+]1nc(Cl)ccc1-c1ccccc1	none
O=C(CSc1n[nH]c(-c2ccccc2)n1)Nc1cccc2ccccc12	TEAD-YAP inh 53.4
CCCNc1c2c(nc3ccccc13)CC(C)(C)CC2=O	none
COc1ccccc1CNC(=O)c1oc2ccc3c(c2c1C)C(=O)CC(C)(C)O3	none
COc1ccccc1CNc1nc(C)nc2sc(C)c(C)c12	TEAD-YAP inh 46
CCC(Sc1nnc(-c2ccccc2)n1N)C(=O)O (stereo not given)	none
Cc1ccccc1-c1cnnc(NCc2cc(-c3ccccc3)on2)n1	none
COc1ccc(C2C(=O)c3ccccc3C2=O)cc1	none
CCN(CC)C(=O)CSc1nc2n[nH]c(C)c2c(=N)n1-c1cccc(OC)c1	TEAD-YAP inh 44
O=C(CSc1ccccn1)N/N=C/c1ccccc1	none
Cc1c(C(=O)N2CCN(c3ccccn3)CC2)sc2ncn(CC(=O)Nc3ccc(C(C)C)cc3)c(=O)c12	none
COc1ccc(CCNC(=O)c2ccc(CN(c3ccc(C)c(C)c3)S(C)(=O)=O)cc2)cc1OC	none
CCOc1cc(/C=C2\SC(=S)N(CCCC(=O)O)C2=O)ccc1O	TEAD-YAP inh 82
